EWS-Fli inh: inhibitors of EWS/Fli oncoprotein transcriptional activity | AID 651661 | 0.67% of 350,000 active | inhibition, % at 12.6 µM | A673 NR0B1-luciferase reporter, viability-normalised;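 active = mean inhibition of at least 50% after viability correction, with every replicate also passing that limit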;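 also: firefly luciferase signal divided by Alamar Blue viability fluorescence both relative to DMSO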
PAX8 reporter: inhibitors of PAX8 transcriptional activity in RMG-I cells | RMG-I TPO-luciferase reporter, SteadyGlo, 24 h | inhibition, % at 12.6 µM | 1.2% of 360,000 active | AID 652154;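 active = mean replicate inhibition at least 60% with every replicate also reaching 60%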;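 also: luciferase light reporting Pax8 driven TPO promoter activity; plate controls were median of neutral control wells for no effect and mitoxantrone controls for full effect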
LGR2 inh: inhibitors of bursicon-induced Drosophila LGR2 receptor cAMP signaling. HEK293 LGR2, CRE-luciferase, bursicon-stimulated, 4 h. inhibition, % at 9.99 µM. 0.35% of 380,000 active. AID 720647;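 active = drop in luminescence signal, shown as inhibition above about 50% in the replicate tests, limit read from the data, passing the limit was not always enough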;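 also: agonist challenge used bursicon conditioned medium at about half maximal strength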
LMP1 NFkB inh: inhibitors of Epstein-Barr LMP1-induced NF-kappaB reporter; inhibition, % at 12.5 µM; 0.69% of 350,000 active; LMP1-induced NF-kappaB luciferase reporter cells, luminescence; in the data active = inhibition above about 41%;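 also: 0% = neutral control wells and 100% = reference inhibitor control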
TWEAK-Fn14 inh: blocks TWEAK-Fn14 interaction in a reporter cell assay; TWEAK-stimulated Fn14 reporter cells, luciferase luminescence, 8 h; inhibition, % at 10 µM; 2% of 360,000 active; AID 1159606; in the data active = inhibition above about 50%
TROY signal inh: inhibitors of TROY-dependent NF-kB signaling | AID 1347056 | inhibition, % at 10 µM | Q293 LMP1-TROYcd NF-kB luciferase reporter, 4 h | 0.98% of 360,000 active;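 active = compounds whose plate-normalised and pattern-corrected inhibition of the luciferase reporter signal at the single screening dose is 50% or more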
Starred values were filed as active, the others as inactive; · = no result shown. The list is not random: actives were taken first. Their share in the collection is about 3.2%.

SMILES	EWS-Fli inh	PAX8 reporter	LGR2 inh	LMP1 NFkB inh	TWEAK-Fn14 inh	TROY signal inh
Cc1nn(Cc2c(Cl)cccc2Cl)c(C)c1NC(=O)c1cn(-c2ccccc2)nc1-c1ccccc1	·	·	·	-87	70*	27
O=C(/C=C/c1ccc([N+](=O)[O-])cc1)Nc1cccc(C(=O)Nc2ccccc2C(=O)O)c1	1	-3	-4	-3	71*	9
O=C(Nc1nc2cc3c(cc2s1)OCO3)c1ccco1	64*	33	71*	58*	90*	56*
CCc1ccc(OCc2ccc(C(=O)O)o2)cc1	-16	-47	-121	-27	54*	-23
C[C@@H]1CN([C@H](C)CO)C(=O)c2cc(C3=CCCCC3)cnc2O[C@@H]1CN(C)S(=O)(=O)c1cn(C)cn1	-11	-27	8	·	·	·
COCC(=O)Nc1ccc2c(c1)C(=O)N(C)C[C@@H](OC)[C@H](C)CN(C(=O)Cc1ccccn1)[C@@H](C)CO2	3	1	-14	·	·	·
CCCCNC(=O)/C(=C/c1ccccc1)NC(C)=O	-5	139*	·	8	7	1
CCN(CC)S(=O)(=O)c1ccc2[nH]cc(C(=O)NCCC3=CCCCC3)c(=O)c2c1	·	·	·	0	59*	44
COc1ccc(NC(=O)Nc2ccc3c(c2)C(=O)N([C@H](C)CO)C[C@H](C)[C@H](CN(C)Cc2ccc(C(F)(F)F)cc2)OCCCC[C@H](C)O3)cc1	-3	99*	8	·	·	·
O=C(COC(=O)c1ccc(Cl)c([N+](=O)[O-])c1)NC1CCCC1	6	17	-22	3	6	5
O=C(/C=C/c1ccncc1)c1ccc2c(c1)OCCO2	4	-22	89*	9	-5	29
Cc1ccc(OCc2nc(C#N)c(N3CCN(Cc4ccccc4)CC3)o2)cc1	·	2	·	5	103*	-8
O=C(Nc1cccc(Cl)c1)Nc1nccs1	·	·	·	-12	17	-50
Cn1cccc1C(=O)NC(=O)COC(=O)C12CC3CC(CC(O)(C3)C1)C2	·	·	16	-14	44	79*
COc1ccc(S(=O)(=O)Nc2ccc3c(c2)C(=O)N([C@H](C)CO)C[C@H](C)[C@H](CN(C)S(=O)(=O)c2c(C)noc2C)OCCCC[C@H](C)O3)cc1	14	41	15	·	·	·
Cc1csc(NC(=O)CSc2nnc(-c3ccco3)n2C)n1	·	-10	·	-3	86*	81*
CCN(c1ccccc1)S(=O)(=O)c1ccc(C(=O)Nc2cccc(NC(C)=O)c2)cc1	4	13	-1	4	21	-5
Cc1nn(-c2ccccc2)c(N2CCCC2)c1/C=N/NC(=S)Nc1ccccc1F	12	-123	-39	-4	26	64*
COc1ccc(C(=O)NC(=S)NNC(=O)COc2ccccc2)cc1	16	109*	41	14	63*	17
N/C(=N\OC(=O)/C=C/c1ccccc1)c1cccnc1	-82	-209	-28	-16	-33	-71
COc1ccc(S(=O)(=O)Nc2ccc3c(c2)C(=O)N([C@@H](C)CO)C[C@@H](C)[C@@H](CN(C)Cc2ccc(C(F)(F)F)cc2)OCCCC[C@@H](C)O3)cc1	20	105*	17	·	·	·
C[C@@H]1CCCCO[C@@H](CN(C)Cc2ccccc2)[C@@H](C)CN([C@@H](C)CO)C(=O)c2cc(NC(=O)C3CCCCC3)ccc2O1	-1	9	-10	·	·	·
CCNC(=O)C[C@H]1CC[C@@H]2[C@@H](COc3ccc(NC(=O)Nc4ccc(C)cc4)cc3C(=O)N2C)O1	-11	-3	2	·	·	·
COc1ccc(/C(N)=N/OC(=O)N2CCOCC2)cc1	-11	4	25	90*	-7	-18
COc1ccc(-c2coc3c(C(=O)Nc4cccnc4)cccc23)c(C)c1	-6	-17	18	·	66*	22
SMILES	EWS-Fli inh	PAX8 reporter	LGR2 inh	LMP1 NFkB inh	TWEAK-Fn14 inh	TROY signal inh
Cc1noc(C)c1S(=O)(=O)Nc1ccc2c(c1)C(=O)N([C@H](C)CO)C[C@H](C)[C@@H](CN(C)C(=O)c1ccncc1)OCCCC[C@H](C)O2	-8	5	5	·	·	·
O=C(NCc1ccccc1)C1Cc2c(-c3ccc4c(c3)OCO4)ccnc2O1 (configuration not stated)	60*	68*	-19	·	-14	7
Cn1c(C(C#N)C(=O)c2sc3ccccc3c2Cl)nc2ccccc21 (configuration not stated)	·	·	·	4	2	0
COCC#Cc1cnc2c(c1)C(=O)N([C@H](C)CO)C[C@H](C)[C@@H](CN(C)C(=O)C1CCC1)O2	-13	·	6	·	·	·
Cc1noc(C)c1S(=O)(=O)N(C)C[C@@H]1OCCCC[C@H](C)Oc2ccc(NC(=O)Nc3ccc(F)cc3)cc2C(=O)N([C@H](C)CO)C[C@@H]1C	6	61*	3	·	·	·
CCCCCCc1cc2cc(S(=O)(=O)c3ccc(Cl)cc3)c(=O)oc2cc1O	-7	5	8	7	44	53*

Screens from PubChem BioAssay.
